Sm TGR block: inhibitors of Schistosoma mansoni thioredoxin glutathione reductase. Q962Y6. purified TGR, DTNB reduction, TNB absorbance 405 nm. Potency, µM (highest dose often 114 µM), most hits filed as inhibitors. 3% of 360,000 active; note: nearly all actives have a fitted effect of over 60% in size
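Kinetic colorimetric format: TGR-catalysed, NADPH-driven DTNB reduction monitored via TNB absorbance. Enzyme dispensed at 20 nM; compound exposure 15 min at room temperature before reaction start.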
CHX counter: counter-screen for Shiga toxin inhibitors: cycloheximide protein synthesis inhibition; cell reporter, cycloheximide protein synthesis inhibition counterscreen; max response, %; 12% of 300,000 active; AID 2314; in the data active = max response mostly above about 13%, no sharp cut-off; inactive = mostly below about 14%; note: read at 38.3 µM for the half of the compounds with a filed dose
FBPA Giardia inh: blocks Giardia fructose-bisphosphate aldolase activity | A8B2U2 | purified Giardia FBPA | Potency, µM (doses to about 59.6 µM), most hits filed as inhibitors | 0.71% of 290,000 active; note: nearly all actives have a fitted effect of over 55% in size
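40 nM FBPA preincubated 10 min at RT with compound (up to 57.5 uM final), then substrate plus GAPDH/TPI/NAD/arsenate coupling and diaphorase/resazurin added. Fluorescence read after 20 min at RT, 525/598 nm.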
Tb PYK inh: blocks Trypanosoma brucei pyruvate kinase | TbPYK enzyme, Kinase-Glo Plus ATP luminescence, 45 min | 0.12% of 410,000 active | Potency, µM (series often up to 76.8 µM), actives largely listed as inhibitors; note: nearly all actives have a fitted effect of over 50% in size
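Screened from lowest to highest concentration, compounds were pinned into TbPYK/substrate mixtures, and ADP (130 uM final) was added. Plates sat at room temperature for 45 min prior to Kinase-Glo Plus detection by luminescence.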
LmPK inh: inhibitors of Leishmania mexicana pyruvate kinase; Q27686; 0.37% of 290,000 active; Potency, µM (series often up to 57.5 µM), actives largely listed as inhibitors; AID 1721; purified LmPK, Kinase-Glo ATP luminescence, 1 h
Target sequence (Q27686 whole entry, looked up): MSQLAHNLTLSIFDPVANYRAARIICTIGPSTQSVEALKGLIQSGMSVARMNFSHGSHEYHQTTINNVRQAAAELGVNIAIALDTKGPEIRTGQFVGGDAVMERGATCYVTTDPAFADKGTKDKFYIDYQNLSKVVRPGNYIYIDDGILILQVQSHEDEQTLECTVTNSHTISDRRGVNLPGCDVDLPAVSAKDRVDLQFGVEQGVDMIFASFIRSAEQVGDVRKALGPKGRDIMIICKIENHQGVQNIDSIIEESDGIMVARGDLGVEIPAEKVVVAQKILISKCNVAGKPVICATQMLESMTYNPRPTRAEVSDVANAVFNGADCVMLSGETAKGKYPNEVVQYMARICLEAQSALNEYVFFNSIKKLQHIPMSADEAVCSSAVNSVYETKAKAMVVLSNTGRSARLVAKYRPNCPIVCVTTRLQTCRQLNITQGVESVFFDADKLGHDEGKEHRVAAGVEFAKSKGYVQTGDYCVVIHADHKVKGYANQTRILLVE
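Kinase-Glo luminescence read after 1 h RT reaction of 0.1 nM LmPK with 0.5 mM PEP and 0.1 mM ADP. Activity scaled between uninhibited and enzyme-free controls.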
Shiga toxin inh: blocks Shiga toxin action in Vero cells; Vero cells, Shiga toxin protein synthesis inhibition reporter; inhibition, % at 38.7 µM; 9.2% of 290,000 active; AID 2315; in the data active = inhibition mostly above about 28%, no sharp cut-off; inactive = mostly below about 43%
A number is an active result; 0 = inactive; ? = inconclusive; - = no result given; [ ] = dose if it differs, or a comment. This excerpt belongs to a sample that is enriched for hits. Unless noted, calls come from the whole dose curve; as a rule, active = well fitted curve in the direction sought with a large enough effect; inconclusive = small, poorly fitted or top-dose-only effect, or another doubt; inactive = no such curve, though single readings can be large; an effect the other way counts as inactive or inconclusive.

SMILES	Sm TGR block	CHX counter	FBPA Giardia inh	Tb PYK inh	LmPK inh	Shiga toxin inh
CC(=O)c1c(C)oc2c(Br)cc(NS(=O)(=O)c3ccc(Br)cc3)cc12	5.6µM	-	-	0	-	-
CCOc1ccc(OCc2ccc(C(=O)N/N=C(\C)c3ccccn3)cc2)cc1	0	40.5	0	0	0	0
O=C(CSc1ccc(-c2ccccn2)nn1)NCc1ccc(Cl)cc1	0	0	0	0	0	0
Cc1ccc(-n2ncc(C(=O)NCc3ccccc3)c2C2CCN(C(=O)OC(C)(C)C)CC2)cc1	0	-	-	0[15.4 µM]	-	-
Cc1ccc(NCc2nc3ccccc3n2C)cc1	0	48.6	0	0	?	95.0
O=C(NNC(=O)C1CC(c2cccs2)=NO1)Nc1ccccc1 (configuration not stated)	0	0	0	0	0	0
O=C(CN1CC(c2ccccc2)CC1=O)OCc1ccccc1F (configuration not stated)	0	44.3	0	0	0	97.4
O=C(Nc1nnc([C@@H]2C[C@H](O)[C@@H](CO)O2)s1)c1cccc(C(F)(F)F)c1	-	-	-	0	-	-
CCCC(=O)N1CCN(c2ccc(NC(=O)c3ccc(Br)o3)cc2)CC1	0	0	0	0	0	0
Cc1cccnc1NC(=O)c1cc2ccccc2oc1=O	0	30.2	0	0	?	114.7
O=C(NCc1ccc(-c2nc3ccccc3s2)cc1)c1ccc(Br)o1	0	27.7	0	0	0	39.5
NC(=O)c1ccsc1NC(=O)CSc1nncs1	0	-	-	0	-	-
CCC(Oc1ccccc1)C(=O)N1CCC(C(N)=O)CC1 (configuration not stated)	0	18	0	0	0	42
Cc1ccc(N(CC(=O)N(C)Cc2ccccc2)S(C)(=O)=O)cc1C	0	0	0	0	0	0
CC(=O)c1cccc(NC(=O)CSc2ccc(-c3ccco3)nn2)c1	?	0	-	?	0	0
COCn1c(COc2ccc3ccccc3c2)nc2ccccc21	0	22	0	0	0	77
Cc1ccc(NC(=S)Nc2cccc3cnccc23)cc1C	?	32	?	0	0	0
CSc1ccccc1OCc1cc(C(=O)N[C@H]2CCCCNC2=O)no1	0	57	-	0	0	128
C=CCNC(=S)NC(=O)c1ccc(C)c(Br)c1	31.6µM	38.3	?	0	0	100.0
CCOC(=O)c1c(C)[nH]c(C)c1S(=O)(=O)NCC(=O)NCc1ccc(C)cc1	0	-	-	0	-	-
O=C(O)CC(C(=O)O)N1C(=O)/C(=C/C=C/c2ccco2)SC1=S (configuration not stated)	5µM	0	?	?	0	0
CC[C@H]1O[C@H](C)CC2=C1C(=O)OC(C)(C)O2	-	-	-	0	-	-
CCN(c1ccc(C)cc1C)S(=O)(=O)c1nnc(NC(=O)c2ccco2)s1	50.1µM	0	0	0	0	0
COc1ccc(-c2cc(C3C4C=CCCC4(C)C(=O)N3Cc3ccccc3)ccc2F)cc1 (configuration not stated)	-	0	0	-	-	0
COc1ccc(-n2c(-c3ccc(Cl)cc3Cl)n[nH]c2=S)c(OC)c1	0	0	0	0	?	0
SMILES	Sm TGR block	CHX counter	FBPA Giardia inh	Tb PYK inh	LmPK inh	Shiga toxin inh
CC(C)C1COC(c2cccc3ccccc23)=N1 (configuration not stated)	0	76	0	0	?	136
COc1cccc2cc(C(=O)Nc3cc(C)cc(C)c3)/c(=N/NS(=O)(=O)c3ccccc3)oc12	0	0	-	0	0	0
O=c1cc(CN2CCN(CCO)CC2)c2cc3c(cc2o1)CCC3	0	0	0	0	0	0
Cc1ccccc1OCC(=O)Nc1ccccc1CO	0	0	0	0	0	78.2
CC(=O)N[C@H]1[C@H](O[C@@H]2c3ccc(c(Cl)c3)Oc3cc4cc(c3O[C@@H]3O[C@H](CO)[C@@H](O)[C@H](O)C3C)Oc3ccc(cc3Cl)C[C@H]3NC(=O)[C@@H](N)c5ccc(O)c(c5)Oc5cc(O)cc(c5)[C@H](NC3=O)C(=O)N[C@H]4C(=O)N[C@H]3C(=O)N[C@@H]2C(=O)N[C@@H](C(=O)O)c2cc(O)cc(O[C@H]4O[C@H](CO)[C@@H](O)C(O)[C@@H]4O)c2-c2cc3ccc2O)O[C@H](CO)[C@@H](O)[C@@H]1O (some centres not stated)	-	-	-	0	-	-
N=c1oc2ccc(Cl)cc2cc1C(=O)Nc1ccc(F)cc1	?	23.7	0	0	0	43.7
CCC(C(=O)NCCc1ccccc1)n1nc(C)c2sc3ccccc3c2c1=O (configuration not stated)	0	-	-	0	-	-
[O-][N+](=C(c1ccccc1)c1ccccc1)c1ccccc1	-	-	-	0	-	-
CC(C)(C)C(=O)/C=C/Nc1ccccc1O	0	0	0	0	0	0
COc1ccccc1NC(=O)CCn1c(=S)oc2ccccc21	0	0	0	0	0	0
Cc1cc(C)c(NC(=O)CS)c(Cl)c1	?	0	0	0	0	0
O=C(Nc1ccc(N2CCCCC2)cc1)c1ccc2c(c1)OCCO2	0	34.9	0	0	0	75.4
Cc1ccc(Cn2ccc(-c3cnc(-c4ccccc4)s3)n2)cc1	0	29.6	0	0	0	68.7
COc1ccc(-n2c(COc3ccccc3)n[nH]c2=S)cc1	0	0	?	11.2µM	0	-
Cc1ccc(C)c(S(=O)(=O)/N=C2\C=C(NS(=O)(=O)c3ccccc3)C(=O)c3ccccc32)c1	?	0	-	0	0	0
CCCN(CCC)CCNC(=O)c1cc2c(=O)n(C)c3ccccc3c2n1C	50.1µM	0	0	0	0	0
CC(CCC(=O)Nc1nncs1)C(=O)O (configuration not stated)	0	0	0	0	0	0
COc1cccc(-c2cc(=O)[nH][nH]2)c1	0	22	0	0	0	0
Cc1cc(C)c(NC(=O)/C=C\C(=O)O)c([N+](=O)[O-])c1	16µM	0	0	0	0	0
COc1ccc2nc3c(cc2c1)c(NC(=O)c1cccs1)nn3CC(C)C	0	19	?	0	0	88
Nc1nc(-c2cccnc2)nn1C(=O)c1ccc(Cl)cc1	0	0	0	0	0	0
Cc1cc(C)nc(Nc2ccc(O)cc2)n1	0	24.1	?	0	0	0
Cc1ccc2nc(C3CCCN(C(=S)Nc4cccc(C)c4C)C3)[nH]c2c1 (configuration not stated)	0	0	0	0	0	0
O=c1c2c3c(sc2nc2n1CCCCC2)C(O)CCC3 (configuration not stated)	0	55	0	0	0	70
Cc1cccc(CSc2ncc(Cl)c(C(=O)Nc3sc4c(c3C(N)=O)CCCC4)n2)c1	0	-	-	0	-	-
SMILES	Sm TGR block	CHX counter	FBPA Giardia inh	Tb PYK inh	LmPK inh	Shiga toxin inh
CCn1nc(-c2ccccc2)nc2c(=O)n(C)c(=O)nc1-2	?	43	?	0	0	48
CCOC(=O)[C@]1(C#N)[C@@H]2C=CC(C(C)=O)=CN2[C@@H](C(N)=O)[C@@H]1c1ccsc1	40µM	0	?	0	0	0
COc1ccc(C(=O)Cn2c(C)nc([N+](=O)[O-])c2Br)cc1	2.51µM	0	0	0	0	0
COc1ccc(Br)c(-c2nnc(CS(=O)(=O)c3ccccc3)o2)c1	0	36	-	0	0	89
CN(C)c1ccc(/C=C(\C#N)c2nc3ccccc3c(=O)[nH]2)cc1	0	-	-	0	-	-
Nc1cc(Oc2ccc(Cl)cc2Cl)nc(N)n1	0	0	0	0	0	0
Cc1ccc(CNC(=O)c2nnc(Cc3cccc(F)c3)o2)cc1	0	-	-	0	-	-
Cc1ccc(C(=O)Nc2ccc3nc(C)sc3c2)o1	-	-	-	0	-	-

Assay outcomes: PubChem BioAssay, National Center for Advancing Translational Sciences (NCATS)
